The record followed here is PubChem BioAssay (NCI).

The structures appear in SMILES notation. This is part of a sample that, as a whole, favours compounds with a hit. Of some 83,000 tested, about 20% had one in any assay.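 Percent growth is the endpoint: 0 to 100 indicates growth inhibition (40 means 60% inhibition), 0 means no net growth, and negative values indicate cell death.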 Values without a mark were called inactive. The source made the active and inactive calls. Rule for the calls: active = growth percent below 10; inactive = the rest.

This test has as its system UACC-62 melanoma. The test can be described thus: NCI-60 one-dose screen, 48 h (100 = growth as untreated, 0 = no growth, -100 = all killed). The note with it: 10 µM unless noted.
Consider `COc1ccc(C2=CC(c3cc(OC)c(OC)c(OC)c3)NC(=O)N2)cc1OC` (centres undefined), for which the growth is 44.5%.
Regarding `O=C(CCl)N(C1CCCCC1)C1CCCCC1`, the growth is 102%.
Consider `CNC(=S)NNC(=O)C1CC1`, for which the growth was 111%.
The value for `COc1ccc(/C=C(\C#N)c2cc(OC)c3c(c2)OCO3)cc1` was 39.3%.
The value for `O=c1cc(Cc2ccc([N+](=O)[O-])cc2)[nH]c(=O)[nH]1` was 99.9%; that for `CNc1ccc(Br)c2c1C(=O)c1ccccc1C2=O` was 95.8%; that for `Cc1ccc(S(=O)(=O)C2=C3C(=C(c4ccccc4)c4ccccc43)CN(S(=O)(=O)c3ccc(C)cc3)C2)cc1` was 36.9%.
Under `C=C(C)[C@@H]1C[C@@H]2Cc3cc(F)ccc3N1O2` stands 95%; under `NC(N)=Nc1nc2ccccc2o1`, 104%; under `COc1ccc(CN2CCc3c(Sc4ccccc4)nc(N)nc3C2=O)c(OC)c1`, 52.5%.
As for `COc1cc(/C=C/C(=O)c2ccc(Nc3ncnc4cc(OC)c(OC)cc34)cc2)cc(OC)c1`, the growth is 99.9%.
Under `S=C1CC(=S)NC(=S)N1` stands 100%; under `COc1ccc2c(c1)[nH]c(=O)c1c3cccc(F)c3cn21`, 40.3%.
Consider `NC1=NN(O)C2=CC([N+](=O)[O-])C=CC2=N1` (centres undefined), for which the growth is 122%.
Under `C=C[C@@H]1C[C@@H]2Cc3cc(Cl)ccc3N1O2` stands 96.5%.
For the compound `CN(C)CCCC(C#N)c1ccccc1` (centres undefined), the growth is 102%.
In the case of `C=C1CCC2C3(C)COC(c4ccc(N(C)C)cc4)OC3CCC2(C)C1C/C=C1/C(=O)OCC1O` (centres undefined), the growth was 63.1%.
The value for `COc1ccc(-c2cn(-c3cccc(C(=O)/C=C/c4cc(OC)c(OC)c(OC)c4)c3)c(=O)[nH]2)cc1OC` was 73.1%; that for `COc1ccc2c(c1)cn1c3ccc(OC)cc3[nH]c(=O)c21` was 29.9%; that for `C=C[C@@H]1C[C@H](O)Cc2ccccc2N1` was 102%.
The value for `NC(=S)N/N=C1\CCCC(C(F)(F)F)C1` (centres undefined) was 100%.
In the case of `Cn1c(=O)c2[nH]c(C3CC=CCC3)nc2n(C)c1=O` (centres undefined), the growth is 96%.
The value for `N#C/C(=C1C=C/C(=N/O)C(Cl)=C/1)c1ccc(Cl)cc1` was 58.3%.
Under `COc1ccc(C(=O)n2nc(/C=C/c3ccc(O)c(OC)c3)cc2/C=C/c2ccc(O)c(OC)c2)cc1` stands -0.825% (active); under `C=C[C@@H]1C[C@H](O)Cc2c(C)cc(C)cc2N1`, 98.2%; under `Cn1ncc2c(Sc3ccc(Cl)cc3)ncnc21`, 87.9%.
With `COc1cc(/C=C/c2cc(/C=C/c3ccc(O)c(OC)c3)n(C(N)=O)n2)ccc1O`, the growth was -47.2% (active).
In the case of `CO[C@H]1NC(=O)N(S(=O)(=O)c2ccc(Cl)cc2)[C@@H]1OC`, the growth was 100%.
In the case of `COc1ccc2[nH]c(=O)c3c4ccccc4cn3c2c1`, the growth was 28.2%.
Under `Nc1ncnc2c1c(-c1ccc(Oc3ccccc3)cc1)nn2C[C@@H]1SSC[C@@H]1O` stands -81.1% (active).
With `C[n+]1c(/C=C/c2c(O)ccc3ccccc23)ccc2ccccc21`, the growth was 44.6%.
The value for `Cc1ccc(S(=O)(=O)n2cc(C(=O)C(=O)N3CCOCC3)c3ccccc32)cc1` was 68.1%.
For `C=C[C@@H]1C[C@@H]2Cc3c(C)cc(C)cc3N1O2`, the growth is 96%.
Under `C=C[C@@H]1C[C@H](O)Cc2cc(F)ccc2N1` stands 99.1%.
